Data published in PubChem BioAssay (NCI).
Compounds without any hit were thinned out: in the full panel of roughly 83,000, 20% have a hit.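 Results are percent growth after 48 hours of single-concentration exposure. 100 means growth as in untreated cells, lower positive values show inhibition; negative values down to -100 show cell death.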 Values without a mark were called inactive. Calls of active or inactive are those of the source. How the source made its calls: active means growth percent below 10; inactive means the rest.

The molecules below were run on SF-295 CNS (assay: NCI-60 one-dose screen, 48 h (100 = growth as untreated, 0 = no growth, -100 = all killed)). Conditions: 10 µM unless noted.

Going from COc1cc(Nc2ncccc2C(=O)Nc2nc3ccc(F)cc3s2)cc(OC)c1OC to COc1cccc(-c2nc3sccn3c2-c2ccnc(NCCNC(=O)Nc3cccc(C(F)(F)F)c3)n2)c1, the growth rises from 15.6% to 37.7%.

Going from Cc1ccc(Cn2cc(COc3ccc4c5ccnc(C)c5n(CCCc5ccccc5)c4c3)nn2)cc1 to CC1(C)CC(=O)C2=C(C1)OC1=C(C(=O)CC(C)(C)C1)C2c1ccc(OCc2cn(-c3ccc(F)cc3F)nn2)cc1, the growth rises from 87.7% to 95.5%.

Going from CCCCOc1c(N)cc(Cl)cc1C(=O)OCCN(CC)CC to CC(Cl)(CCl)CS(=O)(=O)c1ccc(Cl)cc1 (stereo not given), the growth falls from 101% to 100%.

First: CCc1c(C)c2cc3c(c(C)c2oc1=O)OCC(=O)N3
Second: Cc1ccc(NC(=O)CN2CCOCC2)cc1Cl
The growth of the first is lower: 71.7% for the first, 94.3% for the second.

With CN(C)c1ccc(/C=N/N=C(N)N)cc1 the growth was 61.4%.

For O=C(Nc1ccc(-n2ccc3c(NC(=O)c4ccccc4)ncnc32)cc1)Nc1ccc(Cl)c(C(F)(F)F)c1, the growth was -37.6% (active).

The molecules below were run on SF-539 CNS in the same assay as above. Conditions: 10 µM unless noted.

For COc1ccc(C(=O)NC(=O)Nc2ccc3c(c2)NC(=O)/C3=C\c2[nH]c(C)c(CCC(=O)O)c2C)c(F)c1, the growth was -5.86% (active).
With NCC(=O)NS(=O)(=O)OC[C@H]1O[C@@H](n2cnc3c(N)ncnc32)[C@H](O)[C@@H]1O the growth was -9.36% (active).
O=C(Nc1cccc(-n2ccc3c(NC(=O)c4ccccc4)nccc32)c1)Nc1cc(C(F)(F)F)cc(C(F)(F)F)c1 was tested, and the growth was -19.3% (active).
In the case of CCN(CC)c1ccc(C2CC(c3cc(OC)c(OC)c(OC)c3)=NN2)cc1 (stereo not given), the growth is reported as -43.1% (active).
CCCCCCCCCCCCCCCCCCNCc1ccc(Cl)cc1 was tested, and the growth was -88.1% (active).

First: Cn1c(I)c(C#C[Si](C)(C)C)c(=O)[nH]c1=O
Second: COc1cc(NC(C)CCCN2C(=O)c3ccccc3C2=O)c2nccc(C)c2c1OC (stereo not given)
The growth of the first is lower: 96.7% for the first, 119% for the second.

Compared with COC(=O)c1oc2c(C(C)=O)c(OCCCN(C)C)ccc2c1C, CNCCCOc1c(Br)cc(CCNC(=O)/C(Cc2ccc(OC)c(Br)c2)=N/O)cc1Br is lower in growth: 124% for the first, 32.1% for the second.

Compared with CC(C)NCC(O)COc1ccc(CC(N)=O)cc1 (stereo not given), CC(C)CNCC(=O)Nc1ccc(Cc2ccc(NC(=O)CNCC(C)C)cc2)cc1 is lower in growth: 109% for the first, 77.8% for the second.

Going from O=C(NCCNc1nccc(-c2c(-c3cccc(O)c3)nc3sccn23)n1)Nc1cccc(C(F)(F)F)c1 to COc1cccc(-c2nc3sccn3c2-c2ccnc(NCCNC(=O)c3ccccc3)n2)c1, the growth falls from 98.5% to 97.7%.

Going from O=C(N/N=C1\SCC(=O)N1c1ccccc1)c1cc(-c2cc3ccccc3o2)nn1-c1ccccc1 to O=C1OC(N(Cc2ccc(Cl)cc2)c2ccccc2)c2ccccc21 (stereo not given), the growth falls from 104% to 99.7%.

Going from Cc1ccc2c(c1)Nc1ccc(C)cc1C2(C)C to COc1ccc(-c2c(C#N)cnc(N)c2-c2nc3cc(C)c(C)cc3[nH]2)cc1, the growth falls from 95.7% to 92%.

Compared with CCN(CC)CC(=O)Nc1c(C)cccc1C, CCCCC(=O)Nc1nc2ccc(SCCC)cc2s1 is lower in growth: 104% for the first, 50.5% for the second.

Going from Nc1ncnc2c1c(-c1ccc(Oc3ccccc3)cc1)nn2C[C@@H]1SSC[C@H]1O to Clc1ccc(OCc2nc(-c3ccccc3)n[nH]2)c(Cl)c1, the growth rises from 15.3% to 99.4%.

Going from COc1cc(/C=C\c2cc(/C=C\c3ccc(O)c(OC)c3)n(C(=O)CNc3ccccc3OC)n2)ccc1O to COc1cc(Nc2ncccc2C(=O)Nc2nc3ccc(F)cc3s2)cc(OC)c1OC, the growth rises from 42% to 92.9%.

Compared with CN(C)CC/C=C1\c2ccccc2Sc2ccc(Cl)cc21, O=c1c2ccccc2[nH]n1Cc1ccc2c(c1)OCO2 is higher in growth: 92.3% for the first, 98.1% for the second.

Going from c1ccc2nc(Cn3cc[n+](Cc4ccc5ccccc5n4)c3)ccc2c1 to Cc1nccc2c3ccc(OCc4cn(Cc5ccc(Br)cc5)nn4)cc3n(CCCc3ccccc3)c12, the growth rises from 58.8% to 77%.

Going from O=C(O)c1ccc(-n2cc(/C=N/Nc3ccc(F)cc3)c(-c3cccc(C(F)(F)F)c3)n2)cc1 to O=C(COc1ccc(Cl)cc1Cl)N1N=C(c2ccc(Cl)cc2Cl)CC1(O)c1cc(F)c(Cl)cc1Cl (stereo not given), the growth rises from 75.6% to 112%.

COc1ccc(CCNC=O)cc1OC was tested, and the growth was 91.5%.
